Data taken from PubChem BioAssay (Tox21).
Records with an inconclusive call do not appear. A call without a number means that no potency is given here. Some structures have more than one record in an assay (separate samples or runs), and their calls can disagree. Active and inactive are the calls of the source. Unless noted, calls follow the shape of the dose curve; as a rule, active = well fitted curve in the direction sought with a large enough effect in the repeat runs; inconclusive = weak or mixed curves; inactive = no such curve, though single readings can be large; an effect the other way counts as inactive or inconclusive.

Legend:
[1] = qHTS assay to identify small molecule agonists of the hypoxia (HIF-1) signaling pathway - cell viability counter screen (AID 1224844; calls by dose curve; also: nearly all actives have a fitted effect of over 50% in size)
How it was run: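 Luminescent ATP content (CellTiter-Glo, 30 min, room temperature) served as the viability measure in HRE-bla ME-180 cells exposed to compounds for 17 hrs in low-serum medium (0.5% dialyzed FBS).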

[2] = qHTS assay to identify small molecule agonists of H2AX - cell viability counter screen (AID 1224847; calls by dose curve; also: nearly all actives have a fitted effect of over 30% in size; also: potency is read from the fitted curve at half-maximal effect;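 as to activity change, negative = cytotoxicity: wild-type CHO-K1 cells; top concentration of the series differs between compounds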)
How it was run: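 Counter-screen for viability: CellTiter-Glo ATP luminescence read after 3 h compound treatment (15-point titration, 0.76% DMSO final) of CHO-K1 cells at 37C, with 30 min room-temperature reagent incubation.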

[3] = qHTS assay to identify small molecule antagonists of the estrogen related receptor (ERR) signaling pathway from Tox21 library (AID 1224848); also: nearly all actives have a fitted effect of over 50% in size
How it was run: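 Reading was by luminescence 30 min after ONE-Glo addition. Before that, ERR cells at 2,000 per well had rested 6 h at 37 C/5% CO2 and then received pin-tooled compounds in DMSO for 18 h at 37 C.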

[4] = qHTS assay to identify small molecule agonists of the estrogen related receptor (ERR) signaling pathway from Tox21 library (AID 1224849; calls by dose curve; also: nearly all actives have a fitted effect of over 15% in size); conditions: ERR reporter cell line, ONE-Glo luciferase, 18 h; at 92.4 µM (top of the series) unless noted
How it was run: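 We plated ERR reporter cells, waited 6 h, added compounds in DMSO by pin tool and incubated them 18 h at 37 C. ONE-Glo was then added and luminescence read after 30 min.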

[5] = qHTS RealTime-Glo MT Cell Viability Assay in HepG2 cells - 24 hour (AID 1224867); also: nearly all actives have a fitted effect of over 50% in size
How it was run: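 Luminescence read-out: viable HepG2 cells reduce a prosubstrate to a NanoLuc substrate, giving a signal proportional to live cell number. Reads taken at 0, 8, 16, 24, 32 and 40 h of compound exposure at 37 C.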

[6] = qHTS RealTime-Glo MT Cell Viability Assay in HEK293 cells - 32 hour (AID 1224868); also: nearly all actives have a fitted effect of over 50% in size; also: potency is read from the fitted curve at half-maximal effect; as to activity change, negative = cytotoxic: top concentration of the series differs between compounds
How it was run: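 Nonlytic real-time viability readout: viable cells convert prosubstrate to NanoLuc substrate, giving luminescence proportional to live cell number. HEK293, 600 cells/well, compound added after 5 h, continuous culture at 37 C.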

[7] = A CellTox Green Cytotoxicity Assay to monitor cytotoxicity in HEK293 cells - 0 hour (AID 1224869); also: nearly all actives have a fitted effect of over 50% in size
How it was run: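 Each value comes from one timepoint of a single continuous run in which HEK293 cells with CellTox Green were exposed to compound for up to 40 h at 37 C, dye fluorescence rising with cell death.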

[8] = qHTS RealTime-Glo MT Cell Viability Assay in HepG2 cells - 40 hour (AID 1224870); also: nearly all actives have a fitted effect of over 50% in size
How it was run: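 Real-time viability: cells seeded at 600 per well together with NanoLuc and cell-permeant prosubstrate, compounds added after 5 h incubation. Luminescence tracked at 0, 8, 16, 24, 32 and 40 h of exposure.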

[9] = qHTS assay to identify small molecule agonists of the hypoxia (HIF-1) signaling pathway (AID 1224846; active = well fitted activation curve with a large enough effect in the signal ratio in the repeat runs, not every such curve was filed as active; the % refers to the signal ratio)
How it was run: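 Measured by blue/green FRET after loading CCF4-AM: beta-lactamase expressed from a hypoxia response element in ME-180 cells. Test agents were delivered in DMSO and left 17 hrs; cells had been plated 5 hrs earlier in low-serum (0.5% dialyzed FBS) medium.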

[10] = qHTS assay to identify small molecule agonists of H2AX (AID 1224845; active = well fitted activation curve with a large enough effect in the signal ratio in the repeat runs, not every such curve was filed as active; the % refers to the signal ratio)
How it was run: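 Phospho-H2AX Ser139 measured by HTRF (ex 320 nm; em 665 and 620 nm) after 24 hr antibody incubation. Compounds, 15 concentrations, 0.76% DMSO, were applied to CHO-K1 cells for 3hr at 37C before lysis.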

Compound: C=C1CC[C@@]2(O)[C@H]3Cc4ccc(O)c5c4[C@@]2(CCN3CC2CC2)[C@H]1O5
- Potency [1]: inactive
- Potency [2]: inactive
- Potency [3]: inactive
- activity change, positive = activation [4]: 8.21% [at 42.5 µM] (inactive)
- Potency [5]: inactive
- Potency [6]: inactive
- outcome [7]: inactive
- Potency [8]: inactive

Compound: O=C(NC(O)C(Cl)(Cl)Cl)NC(O)C(Cl)(Cl)Cl (stereo not drawn)
- Potency [1]: inactive
- outcome [9]: inactive
- Potency [5]: inactive
- Potency [6]: inactive
- outcome [7]: inactive
- Potency [8]: inactive

Compound: CCNc1nc(Cl)nc(NC(C)(C)C)n1
- outcome [10]: inactive
- Potency [2]: inactive
- Potency [5]: inactive
- Potency [6]: inactive
- outcome [7]: inactive
- Potency [8]: inactive

Compound: C[C@H]1CCCC(=O)CCC/C=C/c2cc(O)cc(O)c2C(=O)O1
- outcome [10]: inactive
- outcome [9]: inactive
- Potency [2]: 86.5 µM (active) and inactive
- Potency [5]: inactive
- Potency [6]: 21.1 µM (active)
- outcome [7]: inactive

Compound: C=CCN1CC[C@]23CCCC[C@H]2[C@H]1Cc1ccc(O)cc13
- outcome [10]: inactive
- Potency [3]: inactive
- activity change, positive = activation [4]: 5.12% [at 42.5 µM] (inactive)
- Potency [5]: inactive
- Potency [6]: inactive
- outcome [7]: inactive

Compound: CCCOC(=O)Cc1ccc(OCC(=O)N(CC)CC)c(OC)c1
- outcome [10]: inactive
- outcome [9]: inactive
- Potency [5]: inactive
- Potency [6]: inactive
- outcome [7]: inactive

Compound: CCOC(=O)CCl
- outcome [10]: inactive
- outcome [9]: inactive
- Potency [2]: inactive
- Potency [5]: inactive
- Potency [6]: inactive
- outcome [7]: inactive
- Potency [8]: inactive

Compound: N#CC(Br)(Br)C(N)=O
- outcome [9]: inactive
- Potency [2]: inactive
- Potency [5]: inactive
- Potency [6]: inactive
- outcome [7]: inactive
- Potency [8]: inactive

Compound: NCC1(CC(=O)O)CCCCC1
- outcome [10]: inactive
- Potency [2]: inactive
- Potency [5]: inactive
- Potency [6]: inactive
- outcome [7]: inactive
- Potency [8]: inactive

Compound: O=C(Cl)C(Cl)(Cl)Cl
- outcome [10]: inactive
- outcome [9]: inactive
- Potency [2]: inactive
- Potency [5]: inactive
- Potency [6]: inactive
- outcome [7]: inactive
- Potency [8]: inactive

Compound: CCOC(=O)C(SP(=S)(OC)OC)c1ccccc1 (stereo not drawn)
- outcome [9]: inactive
- Potency [3]: inactive
- activity change, positive = activation [4]: -11.8% (inactive)
- Potency [5]: inactive
- Potency [6]: inactive
- outcome [7]: inactive
- Potency [8]: inactive

Compound: Clc1ccc(C(Cl)(Cl)Cl)cn1
- outcome [10]: inactive
- outcome [9]: inactive
- Potency [2]: inactive
- Potency [5]: inactive
- Potency [6]: inactive
- Potency [8]: inactive

Compound: O=C(O)C(F)(F)C(F)(F)C(F)(F)C(F)(F)C(F)(F)C(F)(F)F
- outcome [10]: inactive
- outcome [9]: inactive
- Potency [5]: inactive
- Potency [6]: inactive
- outcome [7]: inactive
- Potency [8]: inactive

Compound: COC(=O)[C@@H](N)CCCN/C(N)=N/[N+](=O)[O-]
- outcome [10]: inactive
- Potency [2]: inactive
- Potency [5]: inactive
- Potency [6]: inactive
- outcome [7]: inactive
- Potency [8]: inactive

Compound: N=C(N)[Se]
- outcome [10]: inactive
- outcome [9]: inactive
- Potency [5]: inactive
- Potency [6]: inactive
- outcome [7]: inactive
- Potency [8]: inactive

Compound: CCOC(=O)NC(C)(C)Cc1ccc(Cl)cc1
- outcome [10]: inactive
- outcome [9]: inactive
- Potency [2]: inactive
- Potency [5]: inactive
- Potency [6]: inactive
- outcome [7]: inactive
- Potency [8]: inactive

Compound: O=C(O)CBr
- outcome [9]: inactive
- Potency [2]: inactive
- Potency [3]: inactive
- activity change, positive = activation [4]: -0.0549% (inactive)
- Potency [5]: inactive
- Potency [6]: inactive
- Potency [8]: inactive

Compound: ClCCCCCCCl
- outcome [10]: inactive
- outcome [9]: inactive
- Potency [5]: inactive
- Potency [6]: inactive
- outcome [7]: inactive
- Potency [8]: inactive

Compound: CCNc1nc(NCC)nc(SC)n1
- outcome [10]: inactive
- outcome [9]: inactive
- Potency [2]: inactive
- Potency [5]: inactive
- Potency [6]: inactive
- outcome [7]: inactive
- Potency [8]: inactive

Compound: Cn1c(CCCC(=O)O)nc2cc(N(CCCl)CCCl)ccc21
- outcome [10]: inactive
- outcome [9]: inactive
- Potency [3]: inactive
- activity change, positive = activation [4]: -8.11% [at 42.5 µM] (inactive)
- Potency [5]: inactive
- Potency [6]: inactive
- outcome [7]: inactive

Compound: C[C@@H](N)[C@@H](O)c1ccccc1
- outcome [10]: inactive
- outcome [9]: inactive
- Potency [2]: inactive
- Potency [5]: inactive
- Potency [6]: inactive
- outcome [7]: inactive
- Potency [8]: inactive

Compound: O=C(NC(=O)c1c(F)cccc1F)Nc1cc(Cl)c(F)c(Cl)c1F
- outcome [10]: inactive
- outcome [9]: inactive
- Potency [5]: inactive
- Potency [6]: inactive
- outcome [7]: inactive

Compound: Cc1ccc(-c2nc3ccc(C)cn3c2CC(=O)N(C)C)cc1
- outcome [10]: inactive
- outcome [9]: inactive
- Potency [2]: inactive
- Potency [3]: inactive
- activity change, positive = activation [4]: 37.3% [at 42.5 µM] (active)
- Potency [5]: inactive
- outcome [7]: inactive

Compound: Clc1cc2c(cc1Cl)Oc1cc(Cl)c(Cl)cc1O2
- activation (H2AX phosphorylation) [10]: -2.07% [at 0.582 µM] (inactive)
- activation [9]: -1.24% [at 0.291 µM] (inactive)
- activity change, negative = cytotoxicity [2]: -1.16% [at 0.582 µM] (inactive)
- activity change, negative = cytotoxicity [5]: -2.29% [at 0.29 µM] (inactive)
- cytotoxicity [7]: -18% [at 0.29 µM] (inactive)
- activity change, negative = cytotoxic [8]: -10.5% [at 0.29 µM] (inactive)

Compound: CC[C@H](N)c1ccccc1
- outcome [10]: inactive
- outcome [9]: inactive
- Potency [5]: inactive
- Potency [6]: inactive
- outcome [7]: inactive

Compound: N[C@@H]1C[C@H]1c1ccccc1
- outcome [10]: inactive
- Potency [5]: inactive
- Potency [6]: inactive
- outcome [7]: inactive

Compound: C#CCOC(=O)/C=C(C)/C=C/CC(C)CCCC(C)C (stereo not drawn)
- outcome [9]: inactive
- Potency [2]: inactive
- Potency [3]: inactive
- activity change, positive = activation [4]: 0.281% (inactive)
- Potency [5]: inactive
- Potency [6]: inactive
- outcome [7]: inactive
- Potency [8]: inactive

Compound: C=C(Cl)CCl
- outcome [9]: inactive
- Potency [2]: inactive
- Potency [5]: inactive
- Potency [6]: inactive
- outcome [7]: inactive

Compound: CCOc1cc(OP(=S)(OC)OC)nc(CC)n1
- outcome [9]: inactive
- Potency [2]: inactive
- Potency [5]: inactive
- Potency [6]: inactive
- outcome [7]: inactive
- Potency [8]: inactive

Compound: CC1N=C(N)OC1c1ccccc1 (stereo not drawn)
- outcome [10]: inactive
- Potency [2]: inactive
- Potency [5]: inactive
- Potency [6]: inactive
- outcome [7]: inactive
- Potency [8]: inactive

Compound: O=P(O)(O)c1ccccc1
- Potency [2]: inactive
- Potency [5]: inactive
- Potency [6]: inactive
- Potency [8]: inactive

Compound: ClCOCCl
- outcome [10]: inactive
- outcome [9]: inactive
- Potency [2]: inactive
- Potency [5]: inactive
- Potency [6]: inactive
- Potency [8]: inactive

Compound: CN(C)C(=O)Oc1cc(OC(=O)N(C)C)cc(C(O)CNC(C)(C)C)c1 (stereo not drawn)
- outcome [10]: inactive
- Potency [2]: inactive
- Potency [3]: inactive
- activity change, positive = activation [4]: 0.805% [at 42.5 µM] (inactive)
- Potency [5]: inactive
- Potency [6]: inactive
- Potency [8]: inactive

Compound: CC(C)(C)C(=O)C(Cl)Cl
- outcome [10]: inactive
- outcome [9]: inactive
- Potency [2]: inactive
- Potency [5]: inactive
- Potency [6]: inactive
- Potency [8]: inactive

Compound: CC(C)(C)c1cc(O)ccc1O
- Potency [2]: inactive
- Potency [5]: inactive
- outcome [7]: inactive
- Potency [8]: inactive

Compound: CCCOc1nn(C(=O)NS(=O)(=O)c2ccccc2C(=O)OC)c(=O)n1C
- outcome [10]: inactive
- outcome [9]: inactive
- Potency [2]: inactive
- Potency [5]: inactive
- Potency [6]: inactive
- outcome [7]: inactive
- Potency [8]: inactive

Compound: CCOC1Oc2ccc(OS(C)(=O)=O)cc2C1(C)C (stereo not drawn)
- outcome [10]: inactive
- outcome [9]: inactive
- Potency [2]: inactive
- Potency [5]: inactive
- outcome [7]: inactive
- Potency [8]: inactive

Compound: CCc1ccc(C2CCNCC2)cc1
- outcome [10]: inactive
- outcome [9]: inactive
- Potency [2]: inactive
- Potency [5]: inactive
- Potency [6]: inactive
- Potency [8]: inactive
